Reference: the supplement of paper PMC6555819

Tests used:
Experiment in all cases: PBM binding z-score (relative to random genomic background probes); higher = stronger binding; sequences stand for … in GC…GCGATTGACAGCGTAGAATGAAGG
[1] = test system: FXR:RXRa (NR concentration 270 nM, RXRa partner concentration 90 nM)
Outline: (§1)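 Ligand-free nuclear receptor dimers were applied to custom Agilent 4×180K protein-binding microarrays whose double-stranded probes carried direct-repeat seeds, single-nucleotide variants, half-site ablations and random human genomic background sequences in 34-nt variable regions. Incubation lasted 1 h. Binding z-scores were computed against the random background probes from regression-normalized fluorescence.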

[2] = test system: LXRa:RXRa (NR concentration 270 nM, RXRa partner concentration 90 nM)
Outline: as §1

[3] = test system: LXRa homodimer (NR concentration 270 nM)
Outline: as §1

[4] = test system: LXRb:RXRa (NR concentration 270 nM, RXRa partner concentration 90 nM)
Outline: as §1

[5] = test system: LXRb homodimer (NR concentration 270 nM)
Outline: as §1

[6] = test system: PPARa:RXRa (NR concentration 270 nM, RXRa partner concentration 90 nM)
Outline: as §1

[7] = test system: PPARg:RXRa (NR concentration 180 nM, RXRa partner concentration 90 nM)
Outline: as §1

[8] = test system: PPARg:RXRa 270nM:90nM, anti-RXR (NR concentration 270 nM, RXRa partner concentration 90 nM)
Outline: as §1

[9] = test system: PPARg:RXRa 30nM:10nM, anti-RXR (NR concentration 30 nM, RXRa partner concentration 10 nM)
Outline: as §1

[10] = test system: PPARg:RXRa 90nM:30nM, anti-RXR (NR concentration 90 nM, RXRa partner concentration 30 nM)
Outline: as §1

[11] = test system: PPARg:RXRa DBDmut IVT, anti-RXR (DBD mutation: RXRa K156A/R161A, NR concentration 270 nM, RXRa partner concentration 90 nM)
Outline: as §1

[12] = test system: PPARg:RXRa IVT, anti-PPARg (NR concentration 270 nM, RXRa partner concentration 90 nM)
Outline: as §1

[13] = test system: PPARg DBDmut:RXRa IVT, anti-PPARg (DBD mutation: PPARg1 K132A/R137A, NR concentration 270 nM, RXRa partner concentration 90 nM)
Outline: as §1

[14] = test system: PPARg DBDmut IVT, anti-PPARg (DBD mutation: PPARg1 K132A/R137A, NR concentration 270 nM)
Outline: as §1

[15] = test system: PPARg homodimer (NR concentration 180 nM)
Outline: as §1

[16] = test system: PXR:RXRa (NR concentration 270 nM, RXRa partner concentration 90 nM)
Outline: as §1

[17] = test system: PXR homodimer (NR concentration 270 nM)
Outline: as §1

[18] = test system: RARa:RXR (NR concentration 270 nM, RXRa partner concentration 90 nM)
Outline: as §1

[19] = test system: RARa homodimer (NR concentration 270 nM)
Outline: as §1

[20] = test system: RARb:RXRa (NR concentration 270 nM, RXRa partner concentration 90 nM)
Outline: as §1

| Sequence | PBM binding z-score [1] | PBM binding z-score [2] | PBM binding z-score [3] | PBM binding z-score [4] | PBM binding z-score [5] | PBM binding z-score [6] | PBM binding z-score [7] | PBM binding z-score [8] | PBM binding z-score [9] | PBM binding z-score [10] | PBM binding z-score [11] | PBM binding z-score [12] | PBM binding z-score [13] | PBM binding z-score [14] | PBM binding z-score [15] | PBM binding z-score [16] | PBM binding z-score [17] | PBM binding z-score [18] | PBM binding z-score [19] | PBM binding z-score [20] |
| --- | --- | --- | --- | --- | --- | --- | --- | --- | --- | --- | --- | --- | --- | --- | --- | --- | --- | --- | --- | --- |
| CTCGAAATGTCGTGCTCAGGTGAGTATACCAAAC | 0.0674 | -0.048 | -0.175 | -0.182 | 0.0146 | -0.0536 | -0.165 | -0.324 | 0.0529 | -0.0106 | -0.127 | 0.323 | 0.0105 | 0.169 | -0.101 | -0.206 | -0.0833 | 0.0583 | 0.245 | 0.417 |
| TCGCCTAGGTCAGATCGGGCCAGTATACGCTATA | 1.75 | 1.2 | -0.481 | 0.65 | -0.762 | 1.71 | 0.474 | 1.19 | 1.68 | 1.28 | 1.92 | 1.11 | -0.622 | -0.724 | -0.2 | 1.23 | -0.531 | 1.05 | -0.742 | 3.12 |
| CAAACTAGGTCACAGAGCTCAAAGTCCGTGCGTA | 4.29 | 3.18 | 0.278 | 2.01 | 0.231 | 5.45 | 8.88 | 7.47 | 5.2 | 7.26 | 8.61 | 8.86 | 3.69 | 1.2 | 1.74 | 1.81 | -0.0569 | 2.68 | 0.446 | 4.13 |
| GCTTACGGGTCAATGGTTATAGCATGAATAGAAT | 4.8 | 2.75 | -0.289 | 2.89 | 0.196 | 4.78 | 4.3 | 4.54 | 1.86 | 3.57 | 3.66 | 3.16 | 0.504 | 0.889 | 1.06 | 2.21 | 0.167 | 3.03 | 0.149 | 3.43 |
| TCATATAGGTTAACAGGTGAAAGTCCGTAAGTTA | 1.57 | 1.72 | 0.586 | 1.72 | 0.145 | 3.68 | 5.44 | 5.12 | 4.64 | 4.91 | 5.79 | 5.64 | 2.16 | 1.92 | 1.58 | 1.46 | 0.372 | 1.93 | 1.1 | 2.08 |
| TCTGCTAGGTCAGTTGGTCGGCTAACGAGCTGCC | 0.77 | 0.605 | -0.503 | 0.189 | 0.554 | 1.17 | -0.329 | 1.54 | 1.35 | 1.7 | 2.4 | 2.52 | -0.323 | 0.245 | -0.547 | -0.0242 | -0.996 | 0.254 | -0.776 | 3.2 |
| CTCGAAAGGTCGTGCTCAGGTGAGTATCCCAAAC | 4.79 | 3.79 | 0.264 | 3.34 | 0.35 | 4.61 | 2.17 | 3.89 | 0.803 | 2.2 | 0.866 | 1.8 | 0.243 | -0.461 | 1.25 | 3.1 | 0.327 | 3.67 | -0.0794 | 3.83 |
| CCAAGCAGGCCAATCTGGGTCACTCAAGGCTTGA | 0.754 | 1.79 | -0.345 | 0.979 | -1.19 | 3.45 | 2.46 | 2.55 | 0.227 | 1.63 | 4.53 | 4.91 | 0.213 | -1.24 | 0.382 | 1.26 | -0.284 | 1.71 | -1.17 | 1.62 |
| ACCCGGAGGACAAAGGTCAGAGCTACGCCAGTGA | 4 | 4.23 | 1.65 | 3.55 | 0.448 | 5.01 | 6.33 | 6.32 | 3.97 | 5.95 | 0.224 | 2.99 | -0.0126 | -0.296 | 2.98 | 4.14 | 0.302 | 5 | 0.962 | 4.51 |
| CCTCGGAGGACAACACGAGGTCAGAGCTGCCAGA | 1.62 | 2.84 | 2.76 | 1.58 | -0.589 | 2.22 | 0.596 | 0.153 | -0.655 | -0.293 | 0.265 | 0.387 | -0.876 | -1.22 | 1.79 | 3.06 | 0.779 | 3.03 | 0.807 | 2.96 |
| CCGACTGGGGCAAGCTTACCATAACGCACAGCCA | -0.512 | -0.683 | -0.49 | -0.277 | -1.15 | 0.0607 | 0.938 | 0.116 | -0.5 | -0.274 | 3.86 | 2.37 | -0.563 | -1.13 | -0.678 | -0.729 | -0.611 | -0.807 | -0.606 | 0.697 |
| AGTCAAAGTTCAGGGCGAGGTAACGTAAAGCACG | 4.49 | 4.03 | 1.39 | 2.27 | 0.321 | 3.75 | 5.2 | 5.24 | 1.76 | 4.08 | 0.0616 | 2.24 | -0.0376 | 0.418 | 2.91 | 3.19 | 1.1 | 2.93 | 1.23 | 4.49 |
| CAGCCTAGGTCAGAGCCAGTATAGGAGGAACGTT | 1.65 | 0.992 | -0.0153 | 0.607 | -0.514 | 1.69 | 0.786 | 0.566 | -0.211 | 0.234 | 1.93 | 1.53 | -0.412 | -1 | 0.951 | 0.261 | -0.164 | 0.723 | 0.33 | 3.08 |
| TCATATAGGTAAAGGTAAAAGTCGAACGATATGA | 0.715 | 1.06 | -0.299 | 0.926 | -0.151 | 2.1 | 2.75 | 3.46 | 4.13 | 3.8 | 3.98 | 3.36 | 1.85 | 1.27 | 0.454 | 0.53 | 0.308 | 0.709 | 1.3 | 0.845 |
